A selection: hits, their analogues and other compounds. The true share with any hit is near 3.4%.
miR-122 sensor: inhibitors of miR-122 in Huh7 cells; Huh7 miR-122 Renilla luciferase sensor, 48 h; neutral wells = 0, positive control = 100; activation (reporter increase), % at 12.5 µM; 340,000 tested, 0.3% active; AID 602342;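 active means mean replicate activation score at least 90 and every replicate individually at or above 90; inconclusive means only one of the two criteria met; inactive means neither criterion met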;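 further: higher luciferase means less miR-122 activity so hits act as miR-122 inhibitors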
esBAF inh: inhibitors of esBAF chromatin remodeling in mouse ES cells; reporter increase, % at 12.5 µM; Bmi1-luciferase knock-in reporter, 24 h; 100% = twice the neutral-well signal; 350,000 tested, 2% active; in the data active means activation above about 40%; inconclusive means no clear call, values can overlap the other calls;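 further: 0% = median of the plate's neutral control wells and 100% = double that signal; a rise in the Bmi1 reporter signal indicates esBAF inhibition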
Wnt bcat act: Wnt/beta-catenin pathway activation. Wnt/beta-catenin reporter cell assay, activator, plate reader. activation, % at 9.35 µM. 300,000 tested, 1.2% active. AID 743398; in the data active means activation above about 30%, passing the limit was not always enough; inconclusive means no clear call, values can overlap the other calls;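 further: 0% = neutral control wells and 100% = positive control wells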
MITF TRPM1 HTS: activators of MITF-driven TRPM1 promoter activity in SK-MEL-5 cells | SK-MEL-5 TRPM1-promoter luciferase, 24 h; % of positive control, neutral wells = 0 | activation, % at 12.5 µM | 300,000 tested, 0.75% active;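 active means mean activation of at least 80% with every replicate also reaching 80%; inconclusive means mean reaches 80% but some replicate falls short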;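 further: 0% = neutral control wells and 100% = parthenolide positive control wells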
HIV Env fusion: HIV envelope-mediated fusion inhibition. HeLa-JRFL Env/CEM21 cell fusion, luciferase. inhibition, % at 12.3 µM. 360,000 tested, 1.1% active. AID 651610;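 active means mean replicate inhibition score of at least 50 and every replicate individually at or above 50; inconclusive means only one of the two criteria met; inactive means mean below 50 and not all replicates reaching 50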;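 further: 0% = plate neutral controls and 100% = maraviroc near 300 nM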
Numbers without * were called inactive; ? = inconclusive; . = no result given; [ ] = another dose, or the depositor's remark.

SMILES	miR-122 sensor	esBAF inh	Wnt bcat act	MITF TRPM1 HTS	HIV Env fusion
Clc1ccc(/C=C/c2ncc3ccccn23)cc1	.	.	41*	34	-46
CCN1C(=O)c2cccc3c(S(=O)(=O)Nc4ccccc4)ccc1c23	151*	-5	.	.	.
CCOC(=O)c1ccc(N2CCCCC2)c(NS(=O)(=O)c2cccc(C(F)(F)F)c2)c1	19	12	-1	.	64*
COc1ccc(Nc2nc3ccccc3c(=O)s2)c(OC)c1	14	3	.	3	.
C[C@H]1CCCCO[C@H](CN(C)S(=O)(=O)c2ccc(F)cc2)[C@@H](C)CN([C@@H](C)CO)C(=O)c2cc(NC(=O)Cc3ccccc3)ccc2O1	2[16.7 µM]	-3	.	.	-19[16.7 µM]
C[C@H]1CN([C@@H](C)CO)C(=O)c2cc(NC(=O)Nc3ccc(F)cc3)ccc2O[C@@H]1CN(C)Cc1ccccc1	-4[16.7 µM]	-5	.	.	-3[16.7 µM]
COc1ccc(/C=C/C(=O)Nc2cccc(S(=O)(=O)NC3=NCCCCC3)c2)cc1	2	36	-3	55	-39
O=S(=O)(c1ccc(-c2nnc(SCc3ccccc3)o2)cc1)N1CCCC1	-2	14	-8	3	-85
C[C@H]1CN([C@@H](C)CO)C(=O)Cc2cc(NC(=O)Cn3cnnn3)ccc2O[C@H]1CN(C)C(=O)Nc1ccc(F)cc1	2[16.7 µM]	2	.	.	2[16.7 µM]
COc1ccccc1C(=O)Nc1ccc2c(c1)OCCO2	9	59*	.	37	.
C[C@H]1CN([C@@H](C)CO)S(=O)(=O)c2ccc(Br)cc2O[C@@H]1CN(C)Cc1ccccc1	-2	2	-1	.	29[16.7 µM]
COc1ccc(C(=O)Nc2cccc3c2CCCC3)c(OC)c1	10	.	36*	.	-14
Cc1ccc([N+](=O)[O-])cc1N(CC(=O)Nc1ccc(S(=O)(=O)Nc2cccc(C(F)(F)F)c2)cc1)S(C)(=O)=O	123*	.	.	-9	.
Cc1ccc(NC(=O)c2sccc2C)nc1	-7	-16	52*	23	-40
COCc1nc2oc3ccc(C)cc3c(=O)c2cc1C(=O)OC	-12	16	4	91*	-27
C[C@@H]1CN([C@H](C)CO)C(=O)c2cc(NC(=O)c3ccncc3)ccc2O[C@@H]1CN(C)S(=O)(=O)c1ccc(Cl)cc1	179*[16.7 µM]	-5	.	.	.
Cc1ccc(S(=O)(=O)/N=C2\C=C(NS(=O)(=O)c3ccccc3)C(=O)c3ccccc32)cc1	17	-1	10	-27	.
O=C(Nc1nc(-c2ccco2)cs1)c1ccccc1	10	36	.	?	.
O=C(C[C@H]1CC[C@@H](NS(=O)(=O)c2ccc(F)cc2)[C@H](CO)O1)NCc1ccncn1	.	3	.	.	4[16.7 µM]
Cc1nc(-c2ccc(NC(=O)C3CC3)cc2)cs1	-4	49*	14	?	-62
COc1ccc(-c2csc(NC3OC(=O)c4c3ccc(OC)c4OC)n2)cc1OC (stereo unspecified)	-4	.	6	.	5
COc1cccc(NC(=O)N(C)C[C@@H]2OCc3ccccc3-c3ccccc3C(=O)N([C@@H](C)CO)C[C@@H]2C)c1	.	5	.	.	2[16.7 µM]
CO[C@@H]1CN(C)C(=O)c2cc(NC(=O)Nc3ccccc3)ccc2OC[C@H](C)N(C(C)=O)C[C@@H]1C	3[16.7 µM]	-2	.	.	12[16.7 µM]
CO[C@H]1CN(C)C(=O)c2ccc(NC(=O)C3CCC3)cc2OC[C@H](C)N(CC2CCCCC2)C[C@@H]1C	.	.	0	.	92*[16.7 µM]
c1ccc(SCc2nc(-c3ccncc3)no2)cc1	-1	15	26	91*	.
SMILES	miR-122 sensor	esBAF inh	Wnt bcat act	MITF TRPM1 HTS	HIV Env fusion
CN(C)c1ccc(NC(=O)C(=O)C2C(=O)Nc3ccccc32)cc1 (stereo unspecified)	3	26	44*	20	-6
CCCC(=O)Nc1ccc(C(=O)Nc2cccc(OC)c2)cc1	.	.	21	25	-8
C[C@H]1CN([C@@H](C)CO)C(=O)Cc2cc(NS(=O)(=O)c3ccccc3)ccc2O[C@@H]1CN(C)Cc1ccncc1	2[16.7 µM]	-3	.	.	.
Cc1cc(OCc2cc(C(=O)N(C)CCCN3CCOCC3)no2)cc(C)c1Cl	7	16	-9	19	11
Cc1nc2c(-c3ccc(F)cc3)c(C)nn2c(C)c1CCC(=O)NC(C)CCc1ccco1 (stereo unspecified)	-13	10	-1	.	65*
O=C(C[C@@H]1CC[C@H]2[C@@H](COC[C@@H](O)CN2Cc2ccncc2)O1)NCc1ccccc1Cl	1[16.7 µM]	-2	.	.	.

Screening data from PubChem BioAssay.
